According to publication PMC7819943, “Rice protein-binding microarrays: a tool to detect cis-acting elements near promoter regions in rice”:
The full ranking holds about 35,000 sequences; the median of “fluorescence intensity (a.u.)” is about 10,000, and the highest 2% start at about 52,000. This excerpt belongs to a sample that is enriched for the highest values.

Target: T1, OsWOX13 (Oryza sativa, UniProt Q5QMM3 1-267)
T1 sequence: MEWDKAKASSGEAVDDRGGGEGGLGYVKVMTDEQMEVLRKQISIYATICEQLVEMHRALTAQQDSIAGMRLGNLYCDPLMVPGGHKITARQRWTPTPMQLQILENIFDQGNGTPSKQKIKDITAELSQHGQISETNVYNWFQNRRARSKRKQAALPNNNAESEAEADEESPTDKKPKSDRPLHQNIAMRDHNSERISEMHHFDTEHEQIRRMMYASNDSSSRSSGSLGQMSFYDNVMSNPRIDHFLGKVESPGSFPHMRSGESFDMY
Experiment: protein-binding microarray (RPBM); PBS, 2% BSA, 51.3 ng/ul salmon testes DNA, 50 uM zinc acetate, 200 nM TF, 25 C, 1 h; high values mean tight binding
Conditions: protein: recombinant; tags: N-terminal polyhistidine and DsRed monomer fusion (pET32a); label: CyDye5-dUTP incorporated in the synthesized complementary strand; 3' TTTTT single-stranded linker to array surface; dsDNA, one strand shown
Summary of the method: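 Binding signal is reported as fluorescence intensity per feature (arbitrary units) from an Axon 4000B scanner. Incubation used 200 nM of each Ni–NTA-purified, N-terminally polyhistidine- and DsRed-fused transcription factor from E. coli BL21-CodonPlus on a double-stranded custom Agilent array for 1 h at 25 °C, with 50 µM zinc acetate in the buffer, followed by washing.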

Question: For “TAGAATTACTTACTAAATTGCTTGTTATATTGAAGATATTCGGAGTCACCTAGTGCAG”, which binding signal is on record?
Answer: Its binding signal is 5790 fluorescence intensity (a.u.).

Question: Which binding signal does the source give for “TCCACTAATATTAACCAATAGACAGATATACTATCACAGTCGGAGTCACCTAGTGCAG” here?
Answer: Its binding signal is 10800 fluorescence intensity (a.u.).

Question: “AATAGATAGATTGATACCACCACTTAACTATACTAATGCTCGGAGTCACCTAGTGCAG” was tested. Which binding signal did it give?
Answer: The binding signal was 63700 fluorescence intensity (a.u.).

Question: With “TCGATTGACTGGACGAGGAATAGTAACCCTGCACATTGTGCGGAGTCACCTAGTGCAG” as the sequence, how does the binding signal read?
Answer: Its binding signal is 44100 fluorescence intensity (a.u.).

Question: For “GTAATTAATTAACATTGCAATTAAGCACATAAGTTAATCACGGAGTCACCTAGTGCAG”, which binding signal is on record?
Answer: Its binding signal is 27000 fluorescence intensity (a.u.).

Question: How did the binding signal turn out when “TCTAGATTTGATCATTTTGACCTCTTGCTCCGTTAGATCTCGGAGTCACCTAGTGCAG” was run?
Answer: Its binding signal is 9940 fluorescence intensity (a.u.).

Question: How did the binding signal turn out when “ACAATCAATCAATCTTGCTTTCCATTCAAAGTCTTCATTTCGGAGTCACCTAGTGCAG” was run?
Answer: The binding signal was 35000 fluorescence intensity (a.u.).

Question: For “GCCGGGAGGGAGGGAGGGAGGGAGGGAGGGAGACCCCGCACGGAGTCACCTAGTGCAG”, which binding signal is on record?
Answer: Its binding signal is 9960 fluorescence intensity (a.u.).

Question: With “TTAAAATTATTTTATAATTAATATTTATTATTATTATTAGCGGAGTCACCTAGTGCAG” as the sequence, how does the binding signal read?
Answer: Its binding signal is 12400 fluorescence intensity (a.u.).

Question: How did the binding signal turn out when “CTGTACTGATTGTTCACGGGTCGTTTCCGCACTATGGAACCGGAGTCACCTAGTGCAG” was run?
Answer: Its binding signal is 27900 fluorescence intensity (a.u.).

Question: “TGAGTAATTGATAGTGACACGGCTATCCAACCAATCCAGGCGGAGTCACCTAGTGCAG” was tested. Which binding signal did it give?
Answer: Its binding signal is 65100 fluorescence intensity (a.u.).

Question: How did the binding signal turn out when “CTTTATTGATTGAGAGGAACTATCTACCTCTGTAATGACACGGAGTCACCTAGTGCAG” was run?
Answer: The binding signal was 39200 fluorescence intensity (a.u.).

Question: With “ATTTAATTTAATTTAATTGTTCCTCCTCTTCTTCTTCTCTCGGAGTCACCTAGTGCAG” as the sequence, how does the binding signal read?
Answer: Its binding signal is 41000 fluorescence intensity (a.u.).

Question: “TTTGCTAGATTGGAGCAAATCGCATATTCTTAACCCCACCCGGAGTCACCTAGTGCAG” was tested. Which binding signal did it give?
Answer: Its binding signal is 21600 fluorescence intensity (a.u.).

Question: Which binding signal does the source give for “CATTCTAATTAGCAATGGTCACCACGAATGATTAATGTAGCGGAGTCACCTAGTGCAG” here?
Answer: The binding signal was 28200 fluorescence intensity (a.u.).

Question: Which binding signal does the source give for “TTGATGTGCAATAATTAACGAGAGAAGAGTTTTCCCATAGCGGAGTCACCTAGTGCAG” here?
Answer: Its binding signal is 10300 fluorescence intensity (a.u.).

Question: Which binding signal does the source give for “CAAAATTTGAAGTTTGATTGAAATTGGTACGATGTGATGGCGGAGTCACCTAGTGCAG” here?
Answer: Its binding signal is 62400 fluorescence intensity (a.u.).

Question: For “AGCCTAATTAATTTGTCATTAGCAAATGTTTACTGTAGCACGGAGTCACCTAGTGCAG”, which binding signal is on record?
Answer: The binding signal was 57000 fluorescence intensity (a.u.).

Question: How did the binding signal turn out when “GTGCATCACCAATCAAAACAGGAGGTGTTTGGAACTCCGTCGGAGTCACCTAGTGCAG” was run?
Answer: The binding signal was 3870 fluorescence intensity (a.u.).

Question: Which binding signal does the source give for “GCTTGATGACCAAGTATATATAAACATGTCAGTGATTATTCGGAGTCACCTAGTGCAG” here?
Answer: The binding signal was 5670 fluorescence intensity (a.u.).

Question: For “ATACTTAATTAATGATACGATAATTGAATTTATTCTCTCCCGGAGTCACCTAGTGCAG”, which binding signal is on record?
Answer: The binding signal was 49900 fluorescence intensity (a.u.).

Question: For “TAATCGTATTAATTGATCAACAGGCTAGGCCAGCCAAACACGGAGTCACCTAGTGCAG”, which binding signal is on record?
Answer: The binding signal was 13200 fluorescence intensity (a.u.).

Question: Which binding signal does the source give for “AGTGATTATTTATTGGAGTACGATTGAGACCCTTGGTACGCGGAGTCACCTAGTGCAG” here?
Answer: The binding signal was 33400 fluorescence intensity (a.u.).
